# Assay results as given in PubChem BioAssay (EPA / NIEHS).
# More than one record can exist for a structure, and the calls need not agree. Calls of active or inactive are those of the source. How the source made its calls: active means hit-call score of the fitted dose curve at least 0.9, where 1 is the maximum; inactive means score below 0.9.
# Test: CCTE_Shafer_MEA_dev_per_network_spike_spike_percent: CCTE's Neural Network Formation Assay for Percent of Spikes in a Network Spike, Shafer Lab (AID 2284054)
# Method: CCTE_Shafer_MEA_dev assay is conducted using Axion Biosystems 48 well microelectrode array (MEA) plates and Maestro recording system. Each well of the MEA plate contains a grid of 16 microelectrodes embedded in the culture surface. Electrically active cells, such as neurons, can be cultured over the electrodes, and electrical activity in these cells can be recorded extracellularly. The spontaneous firing of neurons is captured from each electrode on a microsecond timescale providing both temporally and spatially precise data. […] The CCTE_Shafer_MEA_dev assay uses primary cultures of rat cortical neurons. Recordings are made on days post-plating 5, 7, 9 and 12. As these cultures mature over time, neural networks develop functional activity and form cohesive networks in which electrical activity can be highly coordinated. CCTE_Shafer_MEA_dev_per_network_spike_spike_percent is 1 of 19 assay components of the CCTE_Shafer_MEA_dev assay. It measures the percent of spikes (action potential firings) in a network spike (temporally-clustered group of spikes across multiple electrodes) as the number of spikes that occur within a 0.05 s time window at the peak of a network spike divided by the total number of spikes during a recording in a microelectrode array (MEA) using Axion Biosystems Maestro 768 channel amplifier with the AxIS adaptive spike detector. To collapse across multiple recordings made on days post-plating 5, 7, 9 and 12, the trapezoidal area-under-the-curve of the component is calculated.Data from the assay component CCTE_Shafer_MEA_dev_per_network_spike_spike_percent was analyzed into 1 assay endpoint. This assay endpoint, CCTE_Shafer_MEA_dev_per_network_spike_spike_percent, was analyzed in the negative analysis fitting direction relative to DMSO as the negative control and baseline of activity. Using a type of functional reporter, gain or loss-of-signal activity can be used to understand electrical activity.
# On the day prior to culture, each well was coated thoroughly with 150 uL of 0.05% polyethyleneimine (PEI, Sigma Cat P3143) in 50 mM HEPES (Sigma Cat H7523) at a pH of 8. The plate was incubated at 37C for one hour. PEI was rinsed out with 500 uL of sterile water three times. Plates were stored at 4C until the day of culture. This culture was plated at a seeding density of 1.5 x 10^5 cells/well on a 48-well MEA plate, prepared as described above. Cells were administered via a 25 uL media/laminin ([…]; Sigma Cat L2020-1MG) drop directly onto the microelectrode array, as adding the cells with the laminin results in better attachment than pre-coating with laminin. After 2 hours, an additional 475 uL of cortical media was added and the cells returned to the incubator. Exposure starts at day 0 of plating and is continued over twelve days of network development until the experiment is terminated. Cells are fed with fresh medium on DIV 5 and 9, following the recordings on those days. The entire volume of media in the well is exchanged and any vehicle or compound treatment is renewed. Complete details are found in OP-NHEERL/ISTD/SBB/TJS/2015-03-r0 (available on request, email shafer.tim@epa.gov). Measurement of the electrical activity is non-invasive, and recordings can be made from the same plate over multiple different days of the culture. In cortical neurons, this allows for the measurement of extracellular action potentials over the period during which networks form in the MEA plate.
Compound,AC50,outcome
CN1C(=O)CN=C(c2ccccc2)c2cc(Cl)ccc21,15 µM (active),
C#CCN(C)[C@H](C)Cc1ccccc1,,inactive
CC1CCCC1.[C-]#[O+].[C-]#[O+].[C-]#[O+].[Mn],,inactive
C[n+]1ccc(-c2ccccc2)cc1,,inactive
c1ccc2c(c1)cc1ccc3cccc4ccc2c1c34,,inactive
CP(=O)(O)CCC(N)C(=O)O (stereo not given),,inactive
[Cd+2].[Cl-].[Cl-],0.585 µM (active),
CC1(C)C(C=C(Cl)Cl)C1C(=O)O[C@H](C#N)c1cccc(Oc2ccccc2)c1 (stereo not given in full),7.68 µM (active),
CC1(C)C(C=C(Cl)c2ccc(Cl)cc2)C1C(=O)OC(C#N)c1ccc(F)c(Oc2ccccc2)c1 (stereo not given),23.3 µM (active),
CCOP(=O)(Oc1cnc(C(C)(C)C)nc1)OC(C)C (stereo not given),,inactive
CCOP(=O)(OCC)SCSCC,90.9 µM (active),
O=[As]O,1.14 µM (active),
CCC1(c2ccccc2)C(=O)NC(=O)NC1=O,,inactive
CNC(=N[N+](=O)[O-])NCC1CCOC1 (stereo not given),,inactive
C/C(=C/C=C/[C@@H](C)C(=O)O)[C@H]1CN[C@H](C(=O)O)[C@H]1CC(=O)O,2.33 µM (active),inactive
CN[C@]1(c2ccccc2Cl)CCCCC1=O,,inactive
CC(C)CCCCCCCOP(=O)(Oc1ccccc1)Oc1ccccc1,,inactive
C[C@H](N)Cc1ccccc1,,inactive
Cc1ccc(OP(=O)(Oc2ccc(C)cc2)Oc2ccc(C)cc2)cc1 (tested in a mixture with another compound),,inactive

Compound,AC50,outcome
O.O.O.O.O.[Cd+2].[Cd+2].[Cl-].[Cl-].[Cl-].[Cl-],0.228 µM (active),
CC1(C)[C@@H](C=C(Cl)Cl)[C@@H]1C(=O)O[C@@H](C#N)c1ccc(F)c(Oc2ccccc2)c1,15 µM (active),
C=CCN1CC[C@]23c4c5ccc(O)c4O[C@H]2C(=O)CC[C@@]3(O)[C@H]1C5,,inactive
Cn1nc(C(F)(F)F)c(CS(=O)(=O)C2=NOC(C)(C)C2)c1OC(F)F,,inactive
CC(=O)[O-].[Tl+],,inactive
Brc1ccc(Oc2ccc(Br)cc2Br)c(Br)c1,15.1 µM (active),inactive
CCOP(=O)(O)OCC (tested in a mixture with another compound),,inactive
COC(=O)[C@H]1[C@@H](OC(=O)c2ccccc2)C[C@@H]2CC[C@H]1N2C,,inactive
CP(=O)(O)CC[C@H](N)C(=O)O,,inactive
CC1(C)[C@H](C(=O)O[C@H](C#N)c2cccc(Oc3ccccc3)c2)[C@@H]1C=C(Br)Br,1.8 µM (active),
CCCCC(CC)COC(=O)c1cc(Br)c(Br)c(Br)c1Br (stereo not given),18.9 µM (active),
COP(=O)(OC)SCN1C(=O)c2ccccc2C1=O,,inactive
CC(=O)[O-].CC(=O)[O-].O.O.O.[Pb+2],15 µM (active),
CC1(C)[C@H](C=C(Cl)Cl)[C@@H]1C(=O)O[C@@H](C#N)c1cccc(Oc2ccccc2)c1,15 µM (active),
CCOP(=O)(OCC)SCSC(C)(C)C,,inactive
O=C(O)CNCP(=O)(O)O,,inactive
[CH3][Sn]([CH3])[CH3],0.221 µM (active),
[CH3][Hg][Cl],0.309 µM (active),
NCCc1cc(O)c(O)cc1O,10.1 µM (active),
